Experiments:
[1] = system: Vero E6 infected with SARS-CoV-2; assay: morphology score (similarity to uninfected cells); higher = more like uninfected cells; conditions: 24 h
[2] = system: Vero E6 infected with SARS-CoV-2; assay: SARS-CoV-2 infection rate relative to infected DMSO; higher = more infection, active = 60 or less; conditions: 24 h

Compound	morphology score [1]	SARS-CoV-2 infection rate [2]
Cn1cc(-c2ccc3ncc(Cc4ccc5ncccc5c4)n3n2)cn1 (10 µM)	0.442	83% (inactive)
OCCCCO [1,4-butanediol] (10 µM)	0.0223	105% (inactive)
CCc1cc2c(cc1CC)CC(NC[C@H](O)c1ccc(O)c3[nH]c(=O)ccc13)C2 [indacaterol] (10 µM)	0.0532	114% (inactive)
c1ccc2cc(C3=NCCN3)ncc2c1 (10 µM)	0.119	102% (inactive)
CCOC(=O)[C@H]1O[C@@H]1C(=O)N[C@@H](CC(C)C)C(=O)NCCC(C)C [aloxistatin] (10 µM)	0.331	90% (inactive)
C=CCc1cccc(/C=N/NC(=O)CN2CCN(Cc3ccccc3)CC2)c1O (0.833333 µM)	0.152	100% (inactive)
N=C(N)c1ccc(OCCCCCOc2ccc(C(=N)N)cc2)cc1 [pentamidine] (10 µM)	0.104	109% (inactive)
OC[C@H]1O[C@@H](n2cnc3c(NC4CCCC4)nc(Cl)nc32)[C@H](O)[C@@H]1O [2-chloro-N6-cyclopentyladenosine] (10 µM)	0.106	95% (inactive)
CNC(=O)c1cc(Oc2ccc(NC(=O)Nc3ccc(Cl)c(C(F)(F)F)c3)cc2)ccn1 [sorafenib] (0.833333 µM)	-0.246	118% (inactive)
O=c1ccn([C@@H]2O[C@H](CO)[C@@H](O)[C@H]2O)c(=O)[nH]1 [uridine] (10 µM)	0.318	96.5% (inactive)
COCc1c(-c2ccc(NC(=O)Nc3cc(C(F)(F)F)ccc3F)c(F)c2)c2c(N)ncnn2c1CN1CCOCC1 (0.833333 µM)	0.227	96.5% (inactive)
Cc1[nH]cnc1CN1CCc2c(c3ccccc3n2C)C1=O [alosetron] (10 µM)	-0.0421	98% (inactive)
Oc1ccc2c3c1O[C@H]1c4[nH]c5c(c4C[C@@]4(O)[C@@H](C2)N(CC2CC2)CC[C@]314)C[C@@]1(O)[C@H]2Cc3ccc(O)c4c3[C@@]1(CCN2CC1CC1)[C@H]5O4 [nor-binaltorphimine] (10 µM)	-0.0703	114% (inactive)
Nc1cc(C(Cl)=C(Cl)Cl)c(S(N)(=O)=O)cc1S(N)(=O)=O [clorsulon] (10 µM)	0.206	98% (inactive)
CCOC(=O)[C@@](C)(N)Cc1ccc(O)c(O)c1 [methyldopate] (10 µM)	0.0423	108% (inactive)
CC[C@@H](CO)NC(=O)[C@@H]1C=C2c3cccc4c3c(cn4C)C[C@H]2N(C)C1 [methysergide] (10 µM)	0.0741	110% (inactive)
C=CCN1CC[C@]2(C)c3cc(O)ccc3C[C@H]1[C@H]2C (10 µM)	0.112	102% (inactive)
COc1ccccc1CC(=N)N1C[C@@H]2C(=O)CCC(c3ccccc3)(c3ccccc3)[C@@H]2C1 (10 µM)	-0.184	110% (inactive)
CN1CCC(=C2c3ccccc3CCc3sccc32)CC1 [pizotifen] (10 µM)	0.285	94.5% (inactive)
CS(=O)(=O)c1ccc(Cn2c3c(c4cc(F)cc(F)c42)CCCC3CC(=O)O)cc1 (centres undefined) (10 µM)	0.144	90% (inactive)
COC(=O)Nc1nc2cc(C(=O)c3ccccc3)ccc2[nH]1 [mebendazole] (0.833333 µM)	-0.163	102% (inactive)

Compound	morphology score [1]	SARS-CoV-2 infection rate [2]
C=C(C)[C@@H]1[C@H]2OC(=O)[C@@H]1[C@]1(O)C[C@H]3O[C@]34C(=O)O[C@H]2[C@]14C [picrotoxinin] (10 µM)	0.0677	116% (inactive)
CN1CCN(c2cccc3[nH]c(=O)oc23)CC1 [pardoprunox] (10 µM)	-0.1	103% (inactive)
COC1(C[S@@+]([O-])c2ccccc2)CCN(CCc2c[nH]c3ccc(F)cc23)CC1 (10 µM)	-0.00604	102% (inactive)
COc1cccc(OC)c1-c1ccc(C[C@H](NC(=O)c2c(Cl)cccc2Cl)C(=O)O)cc1 (10 µM)	-0.141	102% (inactive)
O=C(O)/C=C/CO [trans-4-hydroxycrotonic-acid] (10 µM)	0.0958	90.5% (inactive)
NCCCC[C@H](N[C@@H](CCc1ccccc1)C(=O)O)C(=O)N1CCC[C@H]1C(=O)O [lisinopril] (10 µM)	0.0957	100% (inactive)
Cc1nnsc1C(=O)Nc1ccc(-n2nc(C(F)(F)F)cc2C(F)(F)F)cc1 (10 µM)	-0.0783	106% (inactive)
Cc1cc(=O)[nH]c(=S)[nH]1 [methylthiouracil] (10 µM)	0.0905	104% (inactive)
NCc1ccccc1CC(=O)N[C@@H]1C(=O)N2C(C(=O)O)=C(CSc3nnnn3CC(=O)O)CS[C@H]12 [ceforanide] (10 µM)	0.13	100% (inactive)
Cc1cc2c(N3CCCC3)nc(N3CCCC3)nc2n1C (10 µM)	0.452	75% (inactive)
Cc1ccc(NC(=O)c2cccc(N(C)C)c2)cc1NC(=O)c1ccc(O)cc1 (10 µM)	-0.0598	97.5% (inactive)
Cc1ccc2c(c1)C1(CCN(CCc3nc(-c4ccccc4)oc3C)CC1)OC(=O)N2 (0.833333 µM)	0.0199	104% (inactive)
Cc1ccc(Nc2c(F)cccc2Cl)c(CC(=O)O)c1 [lumiracoxib] (10 µM)	0.182	109% (inactive)
Nc1c(CC(=O)O)cccc1C(=O)c1ccc(Br)cc1 [bromfenac] (10 µM)	-0.048	104% (inactive)
CNNCc1ccc(C(=O)NC(C)C)cc1 [procarbazine] (10 µM)	0.133	106% (inactive)
Cc1cccc(NC(=O)N[C@@H]2N=C(c3ccccc3)c3ccccc3N(C)C2=O)c1 (10 µM)	0.0212	106% (inactive)
Cc1cc(O)c2c(c1)C(=O)c1cc(O)cc(O)c1C2=O [emodin] (10 µM)	0.146	106% (inactive)
NC(=S)N/N=C/c1ccncc1 [perchlozone] (10 µM)	-0.0589	114% (inactive)
CCOC(=O)Nc1ccc2c(c1)N(C(=O)CN(C)C)c1ccccc1CC2 [tiracizine] (10 µM)	-0.162	111% (inactive)
O=C1c2ccccc2S(=O)(=O)N1CCCCN1CCN(c2ncccn2)CC1 [ipsapirone] (10 µM)	-0.0209	102% (inactive)
CCCCOc1cc(C(=O)OCCN(CC)CC)ccc1N [oxybuprocaine] (10 µM)	0.0894	114% (inactive)

Compound	morphology score [1]	SARS-CoV-2 infection rate [2]
CCc1cccc(CC)c1NC(=O)c1nn(C)c2c1CCc1cnc(Nc3ccc(C(=O)NC4CCN(C)CC4)cc3OC(F)(F)F)nc1-2 (10 µM)	-0.0668	111% (inactive)
Cn1cc(-c2cnc3ccc4ccc(CS(=O)(=O)NCc5ccccn5)cc4c(=O)c3c2)cn1 (10 µM)	0.0342	106% (inactive)
COc1cc(N)c(Cl)cc1C(=O)NC1CN2CCC1CC2 (centres undefined) [zacopride] (10 µM)	0.169	89% (inactive)
CC1Sc2c(C(=O)O)c(=O)c3cc(F)c(N4CCNCC4)cc3n21 (centres undefined) [ulifloxacin] (10 µM)	-0.0402	106% (inactive)
Cc1c(F)cccc1NC(=O)Nc1ccc(Cl)c(S(=O)(=O)[C@H]2CCCNC2)c1O [danirixin] (10 µM)	0.19	98% (inactive)
Clc1cccc(Cl)c1NC1=NCCN1 [clonidine] (10 µM)	0.0616	100% (inactive)
O=C1NC(=O)c2cc(Nc3ccccc3)c(Nc3ccccc3)cc21 (10 µM)	0.39	72% (inactive)
Cc1cc(C)c(NC(=O)N(Cc2ccc3c(c2)Cc2ccccc2-3)C2CCCCCC2)c(C)c1 (10 µM)	-0.179	106% (inactive)
Cc1ncc(CO)c(CO)c1O [pyridoxine] (10 µM)	0.0823	108% (inactive)
Cl/C=C\C[N+]12CN3CN(CN(C3)C1)C2 [1-((Z)-3-chloroallyl)-1,3,5,7-tetraazaadamantan-1-ium] (10 µM)	0.0348	99% (inactive)
Cc1ccc(C(=O)Nc2ccc(S(=O)(=O)O)c3cc(S(=O)(=O)O)cc(S(=O)(=O)O)c23)cc1NC(=O)c1cccc(NC(=O)Nc2cccc(C(=O)Nc3cc(C(=O)Nc4ccc(S(=O)(=O)O)c5cc(S(=O)(=O)O)cc(S(=O)(=O)O)c45)ccc3C)c2)c1 [suramin] (10 µM)	0.13	101% (inactive)
CO[C@@]1(NC(=O)CSC[C@@H](N)C(=O)O)C(=O)N2C(C(=O)O)=C(CSc3nnnn3C)CS[C@@H]21 [cefminox] (10 µM)	0.045	115% (inactive)
CCN1/C(=C/C(C)=O)Sc2ccc(OC)cc21 (10 µM)	-0.0524	108% (inactive)
NC1CCN(c2c(F)cc3c(=O)c(C(=O)O)cn(C4CC4)c3c2Cl)C1 (centres undefined) [clinafloxacin] (10 µM)	0.187	112% (inactive)
COc1cc2ncc(-c3ccccc3)nc2cc1OC [tyrphostin-AG-1296] (10 µM)	0.195	108% (inactive)
NNCCc1ccccc1 [phenelzine] (10 µM)	0.113	102% (inactive)
O=C(Nc1ccc(-c2ccnc(Nc3ccc(N4CCOCC4)cc3)n2)cc1)C1CCCN1 (centres undefined) (10 µM)	0.607	73.5% (inactive)
COc1cc2nc(C3CC3)nc(N3CCN(c4ccccc4OC)CC3)c2cc1OC (0.833333 µM)	0.157	99% (inactive)
COc1nc(C)cnc1NS(=O)(=O)c1cccnc1-c1ccc(-c2nnco2)cc1 [zibotentan] (10 µM)	0.109	120% (inactive)
C=CCOc1ccccc1OCC(O)CNC(C)C (centres undefined) [oxprenolol] (10 µM)	-0.183	114% (inactive)
